From PubChem BioAssay (NCI)
The panel holds about 79,000 compounds, 15% with a hit somewhere; the sample as a whole holds those more often. Unmarked numbers belong to inactive results. Calls of active or inactive are those of the source. Cut-off read from the data, not from the text of the source: active = growth inhibition above about 70%; inactive = the rest.

Legend:
[1] = NCI Yeast Anticancer Drug Screen. Data for the rad50 strain (AID 155);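 note: 0% = growth of vehicle-only cultures of the same strain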; settings: S. cerevisiae rad50 strain growth inhibition; at 50.0 µM; active compounds read high
Summary of the method: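 DNA repair mutant yeast, compound exposure, growth read-out; inhibition is taken relative to vehicle.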

[2] = NCI Yeast Anticancer Drug Screen. Data for the mec2-1 strain (AID 157); settings: S. cerevisiae mec2-1 strain, at 50.0 µM, active compounds read high
Summary of the method: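 Strain: mec2-1 (DNA repair/cell cycle alteration). Compound exposure, then growth measured; inhibition expressed relative to vehicle.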

[3] = NCI Yeast Anticancer Drug Screen. Data for the sgs1 mgt1 strain (AID 161);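 note: 0% = growth of cultures given vehicle only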; settings: S. cerevisiae sgs1 mgt1 strain, at 50.0 µM, active compounds read high
Summary of the method: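 Test agents were incubated with a DNA-repair-mutant yeast strain. Growth was then read and compared against vehicle-treated controls.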

[4] = NCI Yeast Anticancer Drug Screen. Data for the cln2 rad14 strain (AID 165);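 note: 0% = growth equal to vehicle treated cultures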; settings: S. cerevisiae cln2 rad14 strain, at 50.0 µM, active compounds read high
Summary of the method: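 Compounds are applied to the cln2 rad14 yeast strain, and growth is then compared with that of vehicle-treated cultures to give inhibition.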

[5] = NCI Yeast Anticancer Drug Screen. Data for the bub3 strain (AID 167); settings: S. cerevisiae bub3 mutant strain, at 50.0 µM, active compounds read high
Summary of the method: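 In this screen, a yeast mutant lacking normal mitotic checkpoint function is challenged with compound. Relative growth versus vehicle gives the inhibition value.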

[6] = NCI Yeast Anticancer Drug Screen. Data for the mlh1 rad18 strain (AID 175); settings: S. cerevisiae mlh1 rad18 strain growth inhibition; at 50.0 µM; active compounds read high
Summary of the method: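 Read-out is yeast growth inhibition, calculated against vehicle-only controls. The compound was applied to a strain engineered with DNA damage repair alterations.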

Compound	growth inhibition [1]	growth inhibition [2]	growth inhibition [3]	growth inhibition [4]	growth inhibition [5]	growth inhibition [6]
COC1=CC(=O)N(C(=O)C2CSC(C(CO)NC(=O)c3csc(/C=N/O)n3)=N2)C1 (stereo unspecified)	1.85%	-11.3%	8.9%	-4.15%	-6.25%	19.9%
CCOC(=O)c1sc2c(c1OC(=O)c1ccccc1)c(=O)n(-c1ccccc1)c(=S)n2-c1ccccc1	21%	15.9%	30.1%	24.9%	29.2%	33.7%
COC(=O)C(=O)c1c(C2CC2)[nH]c2[nH]n(-c3ccccc3)c(=O)c2c1=O	11%	20.1%	12.4%	-9.2%	-1.1%	3.6%
CNC(=O)OCCC(OC(=O)NC)C1CCC2C3CCC4CC(OC(=O)c5ccccc5)CCC4(C)C3CCC12C (stereo unspecified)	37%	1.7%	4.9%	23.3%	-4%	8.8%
CC(C)(CC(=O)Nc1ccccc1)C(=O)O	-11.8%	-7.05%	-19.4%	-12.1%	-56.9%	-0.4%
CCN(CC)C(=S)Oc1cc(C)nc(SCC(=O)c2ccc(Cl)cc2)n1	22.6%	-18.8%	41.2%	29.2%	30.8%	28.4%
CCOc1c(Cl)c(Cl)c(Cl)c(Cl)c1Cl	-9.8%	3.95%	-6.7%	9.3%	-2.9%	5.4%
C=Cc1ccc(-c2ccccc2)cc1	7.1%	-14.7%	-25.5%	-43.2%	-5.8%	-0.65%
CCN(CC)Cc1cc(Nc2nc(/C=C/c3ccccc3)nc3ccccc23)ccc1O	4.05%	-37.5%	-3.25%	13.9%	-6.7%	-14.6%
Oc1ccccc1C=Nc1ccccc1	29%	1.95%	0%	6.8%	-1.25%	-2.4%
COC(=O)N1N=C(c2ccccc2)C(C(=O)OC)(C(=O)OC)c2ccccc21	45.7%	11.9%	24.6%	16.6%	20.2%	36.8%
CC1=C(C(=O)Nc2ccccc2C)C(c2ccc(Cl)cc2)C(C(=O)Nc2ccccc2C)=C(C)N1	-3.3%	2.6%	-5.2%	14.4%	-8%	0%
COc1cccc(C2C(C(=O)O)=C(CO)Oc3cc4c(cc32)OCO4)c1 (stereo unspecified)	21.4%	15.8%	21.9%	13.6%	12.6%	15.2%
CCCCCCCCCCCCCCCC(=O)OCC1OC(OC(=O)CCCCCCCCCCCCCCC)C(OC(=O)CCCCCCCCCCCCCCC)C(OC(=O)CCCCCCCCCCCCCCC)C1OC(=O)CCCCCCCCCCCCCCC (stereo unspecified)	-19.8%	-25.8%	-19.9%	-7.05%	-24.7%	-14.8%
CC(C)[C@@H]1CC[C@@H](C)C[C@H]1OC(=O)c1c2n(c3ccccc13)C[C@H]1OC(C)(C)O[C@@H]21	5.15%	-6.65%	7.4%	22.9%	15.2%	-46.2%
CC1(C)CC(=O)C2=C(C1)NC(SSC1=C(C#N)C(c3ccc(F)cc3)C3=C(CC(C)(C)CC3=O)N1)=C(C#N)C2c1ccc(F)cc1 (stereo unspecified)	-22.4%	-12.8%	-12.4%	55.5%	-26.2%	-25.8%
CCN(CC)C(=O)Cc1c(C(=O)N(CC)CC)c(=O)nc2sccn12	-27.2%	-15.8%	-30.8%	-23.3%	-25%	-43.6%
Cc1ccc(CNC2=C(Cl)C(=O)c3ccccc3C2=O)cc1C	96.9% (active)	98.2% (active)	97.2% (active)	97.2% (active)	98% (active)	97.2% (active)
COCCc1ccncc1	-0.85%	-35.3%	-31.3%	-6.45%	-15.8%	-7.9%
O=P(Nc1ccc(Cl)cc1)(Nc1ccc(Cl)cc1)N1CCCCC1	23%	-45.1%	5.8%	-21%	19.9%	9.2%
O=c1c2c3c(sc2nc2n1N=CN(c1ccc(F)cc1)C2)CCCC3	4.95%	-1.9%	2.4%	-8.3%	-1.05%	-5.9%

Compound	growth inhibition [1]	growth inhibition [2]	growth inhibition [3]	growth inhibition [4]	growth inhibition [5]	growth inhibition [6]
Cc1nn(C)c(=O)c(N)c1-c1cc(-c2ccc(Cl)cc2)n[nH]1	13.9%	4.45%	19.9%	20.1%	18.1%	13.9%
O=C(O)C(C(C(=O)O)P(=O)(O)O)P(=O)(O)O (stereo unspecified)	-17.9%	-30.8%	-50.6%	-38.8%	-12.2%	-62.3%
C=CC(=N)N	12.3%	2.4%	-5%	8.45%	6.6%	7.6%
CCN(CC)CC(O)C=O (stereo unspecified)	10.6%	-6.7%	-3.85%	3.85%	-9.5%	6.7%
S=C(Sc1nc2ccccc2s1)Sc1nc2ccccc2s1	72% (active)	91.1% (active)	95% (active)	85.5% (active)	97.5% (active)	90.7% (active)
OCc1ccc(F)cc1CO	-12.4%	-2.35%	-2.85%	-17.1%	-11.2%	11.9%
Cc1cccc(-c2cc(=O)c3c(C)ccnc3[nH]2)c1	10.3%	-1%	-0.85%	-4.5%	-3.3%	-12.9%
COc1ccc(CC(=O)NCCc2ccc(OC)c(OC)c2)cc1Br	12.2%	-4.85%	-3.8%	8.35%	8.8%	2.6%
COc1cc2c(cc1OC)C(CC(=O)NN=C(C)C)NCC2 (stereo unspecified)	-20.6%	-19.6%	-10.2%	3.1%	-16.8%	-34.2%
O=C(O)CCC(=O)Oc1ccccc1	-17.6%	11.2%	13.2%	31.6%	9.6%	44.5%
CC(C)(C)c1ccc(C(C)(C)C)c(=O)[nH]1	-32.1%	-19.1%	-12.3%	-41.5%	-6.1%	5.65%
N#CCCCCCCCCC(=O)O	-14.6%	-14.4%	6.9%	-18.4%	-39.5%	-11.5%
Cc1c2oc3c(C)ccc(C(=O)NCCN4CCCC4)c3nc-2c(C(=O)NCCN2CCCC2)c(N)c1=O	64.5%	17.4%	5.9%	4.2%	3.6%	9.65%
Cc1ccc(OP2(Oc3ccc(C)cc3)=NP(Oc3ccc(C)cc3)(Oc3ccc(C)cc3)=NP(Oc3ccc(C)cc3)(Oc3ccc(C)cc3)=N2)cc1	10.6%	-4.15%	-17.6%	-4.5%	2.7%	0.4%
N=C(N)Sc1cc(O)c2ccccc2c1O	-33%	-6.45%	-28.1%	-45.8%	4.1%	-2%
COC1CCC2C(C1)C(C1CCCCC1)C1CCCCC1C2C1CCCCC1 (stereo unspecified)	-1.1%	8.05%	-14.6%	-7.25%	-0.9%	-7.65%
COc1cc2c(C)cc(O)cc2c2cc(O)c(C)cc12	22.6%	-1.55%	-10.3%	-5.9%	-9.9%	91.8% (active)
O=c1ccc2ccc(O)cc2o1	-1.45%	-6.7%	0.9%	2.05%	-4.65%	-11.8%
COC(=O)c1ccc(-c2nc(C#N)c(N)o2)cc1	5.9%	19.1%	-11.1%	-1.45%	-14.8%	-43%
COc1ccccc1N=NNc1ccc(S(=O)(=O)NC(C)=O)cc1	14.9%	-28.5%	-1.1%	-0.6%	-15%	0.55%
